High-throughput results from PubChem.
MITF primary: human MITF inhibition, primary screen. O75030. AlphaScreen MITF homodimerization, bead proximity signal. inhibition, % at 2.6 µM. 650,000 tested, 0.91% active; in the data active = inhibition above about 50%;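 also: 0% = vehicle wells with protein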
Target sequence (O75030 whole entry, looked up): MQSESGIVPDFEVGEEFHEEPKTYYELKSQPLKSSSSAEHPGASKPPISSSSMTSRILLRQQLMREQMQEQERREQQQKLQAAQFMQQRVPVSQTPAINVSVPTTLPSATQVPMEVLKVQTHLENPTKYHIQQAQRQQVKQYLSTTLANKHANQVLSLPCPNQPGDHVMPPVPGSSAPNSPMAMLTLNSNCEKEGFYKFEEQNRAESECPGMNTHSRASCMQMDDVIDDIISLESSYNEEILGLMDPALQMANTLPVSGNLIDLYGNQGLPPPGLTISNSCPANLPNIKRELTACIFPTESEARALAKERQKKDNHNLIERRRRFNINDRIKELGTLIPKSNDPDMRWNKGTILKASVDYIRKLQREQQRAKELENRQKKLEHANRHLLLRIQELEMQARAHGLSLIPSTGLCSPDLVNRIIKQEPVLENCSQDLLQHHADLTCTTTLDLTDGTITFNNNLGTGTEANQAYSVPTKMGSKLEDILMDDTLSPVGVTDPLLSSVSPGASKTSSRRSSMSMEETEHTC
FBW7 act: activators of human E3 ligase FBW7. AlphaScreen FBW7–phospho-cyclin E peptide binding, activator screen. normalized activity (activation), % at 26.1 µM. 650,000 tested, 0.13% active; in the data active = normalized activity above about 1.9%;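 also: purified mutant Fbw7 with reduced substrate affinity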
TEAD-YAP inh: TEAD-YAP interaction inhibition. AID 1259422. HEK-TIYL cells, TEAD-Gal4/YAP UAS-luciferase luminescence. 640,000 tested, 1.4% active. inhibition, % at 9.12 µM; in the data active = inhibition above about 32%;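 also: 0% = median of test compound wells and 100% = reference inhibitor wells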
GPR151 activ: activates the human receptor GPR151; Q8TDV0; PathHunter beta-arrestin GPR151 cells, luminescence; activation, % at 11.2 µM; 650,000 tested, 1% active; in the data active = activation above about 4.9%;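 also: 0% = median of compound wells and 100% = cells with positive control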
MITF inh conf: confirmation of human MITF inhibitors; shares compounds with MITF primary; AlphaScreen MITF homodimerization, biotin/His-MITF beads; inhibition, % at 2.6 µM; 4,700 tested, 16% active; AID 1259372;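 active = inhibition above a cutoff derived from the DMSO control wells, cut at about 28% in these data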;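 also: 0% = MITF dimer wells with DMSO only; inhibitors lower the bead chemiluminescence by keeping MITF from dimerizing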
AS interf ctr: AlphaScreen optical interference, counter-screen; LysRS AlphaScreen counterscreen, signal interference, triplicate; inhibition, % at 2.6 µM; 4,700 tested, 7.6% active; shares compounds with MITF primary;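 active = inhibition above a cutoff derived from the DMSO control wells, cut at about 30% in these data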
* marks the source's active call; other numbers are inactive results; . = no result shown. The list is not random: actives were taken first. Their share in the collection is about 3.4%.

SMILES	MITF primary	FBW7 act	TEAD-YAP inh	GPR151 activ	MITF inh conf	AS interf ctr
C[C@H]1NC(=O)[C@@H]2C[C@H](NC(=O)NC3CCCCC3)CN2C1=O	9.2	-0.1	-0.3	1.0	.	.
Cc1ccccc1CN1CCN(C(=O)c2cccs2)CC1	45.4	-0.2	-28.2	1.1	.	.
O=C(CCSc1nnc2ccccn12)Nc1ccc(F)cc1	67.1*	-0.1	-3.4	0.1	10.8	-6.7
COCCNC(=O)C1CCN(Cc2cc(OC)ccc2OC)CC1	34.9	0.3	7.3	-1.8	.	.
O=S(=O)(O)c1cc(O)c2cc(Nc3ccccc3)ccc2c1	44.4	-0.4	12.4	1.1	.	.
CCCC(=O)Nc1ccc2c(c1)C(=O)N(C1CCCCC1)C2=O	57.6*	0.5	10.5	-1.1	-5.3	-8.4
O=C1Nc2ccccc2C1(CCNCc1ccccc1)c1ccccc1 (stereo unspecified)	18.8	0.0	5.0	-3.0	.	.
CCS(=O)(=O)N1CCN(CC(=O)NC2CCCCC2)CC1	54.5*	-0.1	0.0	3.0	10.3	8.0
CC(C)N(Cc1ccccc1)C(=O)Cn1ncn2cccc2c1=O	-12.6	0.2	-14.3	0.3	.	.
O=C(NCc1ccccc1)c1ccc(OCc2ccccc2)cc1	-5.5	0.1	4.8	-1.2	.	.
COc1cccc(C(=O)/C=C/Nc2ccc(N(C)C)cc2)c1	11.1	-0.3	-8.8	-0.5	.	.
FC(F)(F)c1ccccc1CN1CCN(Cc2ccc(Br)cc2)CC1	81.8*	-0.2	-2.3	-0.5	8.7	22.6
CCOC(=O)c1cc(-c2ccccc2)sc1NC(=O)COc1ccc(OC)cc1	2.9	0.1	-0.6	-0.9	.	.
CN1CCN(/N=C/c2ccc(Sc3nncn3C)c([N+](=O)[O-])c2)CC1	1.8	-0.1	4.2	-0.5	.	.
COc1ccc(C(=O)CN2CCN(C)CC2)cc1	76.5*	0.2	-7.0	0.0	-0.3	4.3
CCOC(=O)NC(Nc1nc(C2CC2)cs1)(C(=O)OCC)C(F)(F)F (stereo unspecified)	2.4	0.2	1.8	-1.5	.	.
CN(C)S(=O)(=O)Nc1ccc(N2CCC(NCCn3ccc4ccccc43)CC2)cc1	7.4	-0.1	2.1	0.2	.	.
CCOC(=O)C1CCN(C(=O)/C=C/c2ccc(F)cc2)CC1	71.5*	0.0	-35.7	-0.1	1.3	-2.5
O=C(CNC1CCCCC1)Nc1ccccc1N1CCCCC1	53.6*	0.0	0.1	-0.9	12.1	14.1
Cn1c(SCC(=O)O)nnc1-c1cnccn1	61.2*	-0.1	-5.2	0.0	9.2	7.3
O=C1c2ccccc2C(Nc2ccccc2Cl)N1c1cccnc1 (stereo unspecified)	-2.7	-0.1	-10.7	-1.3	.	.
Cc1ccc(/C=C/C(=O)Nc2nn[nH]n2)o1	39.1	-0.2	14.3	1.8	.	.
CCc1ccc(CN2CCN(Cc3cc(OC)c(OC)cc3OC)CC2)cc1	63.4*	-0.2	5.3	-1.0	-4.3	4.7
O=C(c1ccncc1)N1CCN(Cc2cccc(Cl)c2)CC1	73.5*	-0.2	-0.8	-0.7	9.0	16.6
Cc1ccc(C)c(Cn2c(NCCNC(=O)C3CCC3)nc3c2c(=O)n(C)c(=O)n3C)c1	73.1*	-0.1	8.1	0.0	3.7	13.1
SMILES	MITF primary	FBW7 act	TEAD-YAP inh	GPR151 activ	MITF inh conf	AS interf ctr
CN(C(=O)C1CC1)c1ccccc1C(=O)NCc1ccccc1	3.7	-0.2	-0.5	-0.8	.	.
CCOc1ccc(CN2CCN(Cc3ccc(OC)c(OC)c3OC)CC2)cc1	65.7*	-0.2	13.1	-0.8	3.6	1.8
C=CCc1ccc(OCCCCN2CCNCC2)c(OC)c1	66.6*	-0.1	-11.1	2.5	6.2	1.1
O=C(C1CCNCC1)N1CCc2ccccc2C1	60.4*	-0.1	-8.3	0.1	4.2	12.3
O=[N+]([O-])c1ccc(S(=O)(=O)N2CCN(Cc3ccc(Br)cc3)CC2)cc1	61.2*	-0.4	6.4	-1.5	20.7	36.0*
Cc1nc2cccc(C(=O)Oc3cc(C(C)C)ccc3C)c2o1	13.8	0.2	7.1	-0.6	.	.
COc1ccccc1OCCCOc1ccc(C)cc1OC	1.7	-0.1	-37.0	-1.1	.	.
COC(=O)CCCC[C@H]1SC[C@H]2NC(=O)N[C@]21O	84.5*	-0.8	-1.7	0.5	107.3*	92.4*
c1ccn2cc(CN3CCCCC3)nc2c1	82.1*	0.0	3.5	-0.4	-13.1	0.4
CCCCS(=O)(=O)N1CCN(CC(=O)c2cccs2)CC1	60.6*	-0.3	2.5	0.0	5.3	20.2
O=C(c1cn(-c2ccc(Cl)cc2)c(=O)c2ccccc12)N1CCN(Cc2ccccc2)CC1	3.7	-0.1	23.5	0.9	.	.
Nc1ccc(C(=O)OCC(=O)NCCc2ccccc2)cc1[N+](=O)[O-]	-7.8	-0.1	1.3	-1.7	.	.
Oc1ccc(N2CCN(CC(O)COCc3ccccc3Cl)CC2)cc1 (stereo unspecified)	56.0*	-0.2	-3.1	-0.3	5.7	23.2
